Assay outcomes deposited in PubChem by Broad Institute.
ROS inducer: cancer cell ROS induction; U2OS ROS induction, H2DCF-DA fluorescence; ROS induction (% of piperlongumine), % at 10 µM; actives 2% (n = 46,000); in the data active = ROS induction above about 79%, passing the limit was not always enough;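 also: 0% = DMSO vehicle median and 100% = reference compound median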
* hit, by the source's call. This excerpt belongs to a sample that is enriched for hits.

SMILES | ROS inducer
Cc1nc(NCC2CCCO2)c2c3c(sc2n1)CCC3 (stereo unspecified) | 27
C=CCNC(=O)[C@@H]1[C@H]2C(=O)O[C@H](c3ccccc3)[C@H](c3ccccc3)N2[C@H](c2ccccc2OCCO)[C@@]12C(=O)N(C(=O)OCCOC)c1ccc(C#CCC(C(=O)OC)C(=O)OC)cc12 | 110*
CCOc1cccc2cc(-c3nc4ccccc4s3)c(=O)oc12 | 17
COC(=O)c1cc(S(=O)(=O)/C=C/c2ccccc2)c(Cl)cc1Cl | 121*
CCCOc1ccc(-c2nc(SCC(=O)O)n[nH]2)cc1 | -3
CC(C)NC(=O)N(C)C[C@@H]1OCCCC[C@@H](C)Oc2ccc(NS(C)(=O)=O)cc2C(=O)N([C@H](C)CO)C[C@@H]1C | -14
CC(C)N(Cc1nc(-c2ccc(Cl)cc2)no1)S(=O)(=O)c1cccc([N+](=O)[O-])c1 | -7
COC(CNC(=O)c1cc(S(=O)(=O)N2CC(C)CC(C)C2)ccc1F)OC (stereo unspecified) | 0
CC(=O)Oc1ccc2occ(C(=O)c3ccc(Br)s3)c2c1 | 30
O=C(CSc1nnnn1-c1ccccc1)Nc1cc(Cl)c(Cl)cc1Cl | -12
C[C@@H]1CCCCO[C@@H](CN(C)Cc2ccccc2)[C@@H](C)CN([C@H](C)CO)C(=O)c2cc(NC(=O)c3ccccc3)ccc2O1 | 184*
COc1ccc(S(=O)(=O)N(C)C[C@@H]2Oc3ccc(N(C)C)cc3CC(=O)N([C@H](C)CO)C[C@H]2C)cc1 | 96*
C[C@H](CO)N1C[C@H](C)[C@@H](CN(C)Cc2ccc3c(c2)OCO3)Oc2ccc(NC(=O)CCCCCC(=O)Nc3ccccc3N)cc2C1=O | 18
C[C@H](CO)N1C[C@H](C)[C@H](CN(C)Cc2ccc(Cl)c(Cl)c2)Oc2c(NS(=O)(=O)c3cn(C)cn3)cccc2C1=O | 26
COc1ccc(C)cc1S(=O)(=O)N(C)CC(=O)Nc1cccc(SC)c1 | -4
OCCCNc1ncnc2scc(-c3ccccc3)c12 | 2
O=C(O)CCNc1ncnc2sc3c(c12)CCCC3 | 23
C[C@@H]1CN([C@H](C)CO)C(=O)c2cc(NS(=O)(=O)c3cccs3)ccc2O[C@@H]1CN(C)C(=O)NC1CCCCC1 | 1
O=[N+]([O-])c1ccc(N2CCNCC2)cc1NCc1ccccn1 | 6
COC(=O)C(CC#Cc1ccc2c(c1)[C@]1(C(=O)N2)[C@H](c2ccccc2OCCO)N2[C@H](c3ccccc3)[C@H](c3ccccc3)OC(=O)[C@H]2[C@@H]1C(=O)Nc1nc2ccccc2s1)C(=O)OC | 46
C[C@H](CO)N1C[C@H](C)[C@@H](CN(C)C(=O)Nc2ccc3c(c2)OCO3)Oc2c(NS(=O)(=O)c3ccccc3)cccc2C1=O | -4
COc1cccc(CNC(=O)c2ccc3nc(SCc4ccc(F)cc4)n(C)c3c2)c1 | 16
O=S(=O)(Cc1ccc2nonc2c1)c1cccs1 | -9
CCOc1ccc(Nc2nc(N3CCCCC3)nc(N3CCCCC3)n2)cc1 | -4
C[C@@H]1CCCCO[C@H](CN(C)S(=O)(=O)c2ccc(Cl)cc2)[C@@H](C)CN([C@H](C)CO)C(=O)c2cc(NS(=O)(=O)c3ccc(Cl)cc3)ccc2O1 | 51
SMILES | ROS inducer
C[C@H]1CN([C@@H](C)CO)C(=O)Cc2cc(NS(=O)(=O)c3ccc(Cl)cc3)ccc2O[C@@H]1CN(C)C(=O)Nc1ccc2c(c1)OCO2 | -3
C[C@H](CO)N1C[C@H](C)[C@H](CN(C)S(=O)(=O)c2cn(C)cn2)Oc2ccc(NC(=O)NC3CCCCC3)cc2CC1=O | 13
c1ccc(Oc2ncnc3sc4c(c23)CCCC4)cc1 | 6
CCCn1c(=N)c(C(=O)OC)cc2c(=O)n3ccccc3nc21 | 17
O=C(/C=C/c1ccccc1)Nc1ncnc2sc3c(c12)CCC3 | 26
COc1ccc(NC(=O)Nc2ccc3c(c2)CC(=O)N([C@@H](C)CO)C[C@@H](C)[C@@H](CN(C)S(=O)(=O)c2cn(C)cn2)O3)cc1 | 90*
C[C@@H]1CN([C@H](C)CO)C(=O)c2cc(NC(=O)c3ccncc3)ccc2O[C@@H]1CN(C)S(C)(=O)=O | -2
Cc1cc(N2CCCC2)n2c(nc3ccccc32)c1C#N | 14
Cc1noc(C)c1S(=O)(=O)N(C)C[C@H]1OCCCC[C@@H](C)Oc2ccc(NS(=O)(=O)c3ccc(Cl)cc3)cc2C(=O)N([C@H](C)CO)C[C@@H]1C | 110*
CCOc1ccc(OCC(=O)Nc2ccc(C)cc2[N+](=O)[O-])cc1 | 13
C[C@@H]1CCCCO[C@H](CN(C)C(=O)C2CCCCC2)[C@@H](C)CN([C@H](C)CO)C(=O)c2cc(NS(=O)(=O)c3ccc(Cl)cc3)ccc2O1 | 35
COc1ccc(NC(=O)N(C)C[C@@H]2Oc3c(NC(=O)Nc4ccc(C(F)(F)F)cc4)cccc3C(=O)N([C@@H](C)CO)C[C@H]2C)cc1 | 9
COc1cc(OC)c2c(=O)cc(-c3ccccc3)oc2c1 | 2
CCOC(=O)c1c(NC(=O)CSc2nc(C)cc(C(F)(F)F)n2)sc2c1CCCC2 | -3
C[C@@H]1CN([C@H](C)CO)C(=O)Cc2cc(NC(=O)Cc3cn(C)c4ccccc34)ccc2O[C@@H]1CN(C)CC1CC1 | 124*
C[C@@H]1CN([C@@H](C)CO)C(=O)c2cc(NS(=O)(=O)c3ccc(F)cc3)ccc2O[C@@H]1CN(C)C(=O)Nc1ccccc1 | 4
O=C(c1cnn(-c2ccccc2)c1-n1cccc1)N1CCCCC1 | 1
C[C@@H]1CN([C@@H](C)CO)C(=O)c2cccc(NC(=O)C3CCCCC3)c2O[C@H]1CN(C)Cc1ccc(-c2ccccc2)cc1 | 52
O=C(Nc1cccc(F)c1)C1CCN(c2ncnc3c2sc2cccc(F)c23)CC1 | 111*
C=CCNC(=O)c1cc2c(=O)n3ccccc3nc2n(CCC)c1=N | 56
C=C1C(=O)OC2CC3(C)CCC=C(CO)C3CC12 (stereo unspecified) | 35
C[C@H](CO)N1C[C@H](C)[C@@H](CN(C)S(=O)(=O)c2ccccc2)OCc2cn(nn2)CCCC1=O | 9
CC(C)NC(=O)N(C)C[C@@H]1Oc2c(NC(=O)Nc3ccc4c(c3)OCO4)cccc2C(=O)N([C@@H](C)CO)C[C@H]1C | -12
Cc1cc(C)c(S(=O)(=O)N2CCc3ccccc32)c(C)c1 | 105*
COc1ccc(NC(=O)N(C)C[C@@H]2Oc3c(cccc3N(C)C)C(=O)N([C@H](C)CO)C[C@H]2C)cc1 | -5
SMILES | ROS inducer
CC1(C)CC(=O)C2=C(C1)N(CCc1ccccc1)C(=O)C2(NC(=O)c1cccnc1)C(F)(F)F (stereo unspecified) | -6
Cc1noc(C)c1S(=O)(=O)Nc1ccc2c(c1)C(=O)N([C@H](C)CO)C[C@@H](C)[C@H](CN(C)C(=O)NC(C)C)O2 | -14
C[C@H]1CN([C@@H](C)CO)C(=O)c2cccc(NC(=O)Nc3cccc4ccccc34)c2O[C@H]1CN(C)S(=O)(=O)c1ccc(F)cc1 | -4
COc1ccc(NC(=O)Nc2ccc3c(c2)C(=O)N([C@H](C)CO)C[C@H](C)[C@@H](CN(C)C(=O)Cc2ccccc2)OCCCC[C@@H](C)O3)cc1 | 54
CCOC(=O)C1=NN(c2ccccc2)CC1C(=O)OC (stereo unspecified) | -3
C[C@H]1CN([C@@H](C)CO)C(=O)c2cc(NC(=O)CCCN(C)C)ccc2O[C@H]1CN(C)S(=O)(=O)c1cn(C)cn1 | -8
COCCOC(=O)N1C(=O)[C@@]2(c3cc(C#CC4=CCCCC4)ccc31)[C@H](c1ccccc1OCCO)N1[C@H](c3ccccc3)[C@H](c3ccccc3)OC(=O)[C@H]1[C@@H]2C(N)=O | 84*
Cc1c(Cl)cccc1NC(=O)COc1cc(O)c2c(=O)cc(-c3ccccc3)oc2c1 | -4
COc1ccc(CN(C)C[C@@H]2Oc3c(NC(=O)Nc4ccc(OC)cc4)cccc3C(=O)N([C@H](C)CO)C[C@H]2C)cc1 | 12
C[C@@H]1CCCCO[C@H](CN(C)C(=O)Nc2cccc3ccccc23)[C@@H](C)CN([C@H](C)CO)C(=O)c2cc(NS(=O)(=O)c3ccccc3)ccc2O1 | 56
CCc1ccc(NC(=O)Cn2cc(S(=O)(=O)c3ccccc3)c(=O)c3ccccc32)cc1 | 35
